Results filed as inconclusive are left out. Activity calls are given as the source filed them. Calls follow the shape of the dose curve; as a rule, active = well fitted cell-killing curve with a large enough effect in the repeat runs; inconclusive = weak or mixed curves; inactive = flat fitted curve, though single readings scatter.
Test: qHTS RealTime-Glo MT Cell Viability Assay in HepG2 cells - 32 hour (AID 1224877); also: nearly all actives have a fitted effect of over 55% in size
Settings: RealTime-Glo luminescence; series mostly up to 76.8 µM; activity change, negative = cytotoxic: at the top concentration
Source text: U.S. Tox21 Program National Center for Advancing Translational Sciences [NCATS] NIH Chemical Genomics Center [NCGC] U.S. Environmental Protection Agency [EPA] National Institutes of Environmental Health Sciences [NIEHS] National Toxicology Program [NTP] U.S. Food and Drug Administration [FDA] Tox21 Assay Overview: Measure of cell viability is critical in the cell-base assay. Analysis of cell viability is necessary for the characterization of cell responses to cytotoxic drugs and environmental stress. A RealTime-Glo MT Cell Viability Assay to monitor cell viability in real time of continues cell culture during 40 hours of compound treatment was used to screen Tox21 10K library compounds in HepG2 cells. The RealTime-Glo MT Cell Viability Assay is a nonlytic, homogeneous, bioluminescent method to measure cell viability in real time using a simple, plate-based method. The assay involves adding NanoLuc luciferase and a cell-permeant prosubstrate to cells in culture. Viable cells reduce the proprietary prosubstrate to generate a substrate for NanoLuc luciferase. This substrate diffuses from cells into the surrounding culture medium, where it is rapidly used by the NanoLuc Enzyme to produce a luminescent signal. The signal correlates with the number of viable cells, making the assay well suited for cytotoxicity studies.
Tox21 Assay Protocol Summary: The mixture of HepG2 cell suspension and reagents were dispensed at 600cells/6 ul/well in 1536-well tissue culture treated black solid bottom plates using a Multidrop dispenser. After the assay plates were incubated at a 37 C/5% CO2 incubator for 5 hours, 23 nL of compounds dissolved in DMSO, positive and negative controls was transferred to the assay plate by a pintool work station. The plates were incubated at 37 C for 40 hours. The luminescence intensity were measured at 0h, 8h, 16h, 24h, 32h and 40h time points using ViewLux plate reader during compound treatment.
% is scaled to controls: 0 for no effect and ±100 for the full control effect; potency is read from the fitted curve at half-maximal effect.

| Compound | activity change, negative = cytotoxic | Potency |
| --- | --- | --- |
| CC1=CC[C@@H](C(C)(C)O)CC1 | 22.3% (inactive) | – |
| O=S(=O)(c1ccc(OCc2ccccc2)cc1)c1ccccc1O | -9.99% (inactive) | – |
| CN(C[C@@H](CC[N+]12CCC(C3CCCCC3)(CC1)CC2)c1ccc(Cl)c(Cl)c1)C(=O)c1cc(C(F)(F)F)cc(C(F)(F)F)c1 | – | 24.5 µM (active) |
| CCSCC | -1.77% (inactive) | – |
| O=[N+]([O-])c1ccc(CO)cc1 | 10.7% (inactive) | – |
| CCC(=O)OC/C=C(\C)CCC=C(C)C | -5.05% (inactive) | – |
| Cc1cc(Br)ccc1NC(=O)CCl | – | 43.6 µM (active) |
| COCCC(=O)OC | -1.09% (inactive) | – |
| COc1cc(OC)nc(NC(=O)NS(=O)(=O)Nc2ccccc2C(=O)N(C)C)n1 | -3.86% (inactive) | – |
| CO[Si](OC)(c1ccccc1)c1ccccc1 | -0.132% (inactive) | – |
| CSc1ccc(O)cc1C | 4.33% (inactive) | – |
| [Cl][Eu]([Cl])[Cl] | -13.2% (inactive) | – |
| Clc1cccc(Cl)n1 | -17.5% (inactive) | – |
| CCOC(=O)OC(=O)OCC | -2.55% (inactive) | – |
| c1ccc(C[P+](c2ccccc2)(c2ccccc2)c2ccccc2)cc1 | -21.4% (inactive) | – |
| CCCCCN=C(N)N/N=C/c1c[nH]c2ccc(OC)cc12 | – | 5.35 µM (active) |
| CCCCCCCCOC(=O)c1cc(O)c(O)c(O)c1 | – | 19.5 µM (active) |
| CCCCCCCCc1ccc(Nc2ccc(CCCCCCCC)cc2)cc1 | 5.7% [at 35.3 µM] (inactive) | – |
| Cc1c[nH]c(=O)[nH]c1=O | -0.844% (inactive) | – |
| CN1CCN(CCCN2c3ccccc3Sc3ccc(Cl)cc32)CC1 | – | 23.9 µM (active) |

| Compound | activity change, negative = cytotoxic | Potency |
| --- | --- | --- |
| O[Si](c1ccccc1)(c1ccccc1)c1ccccc1 | -7.69% (inactive) | – |
| O=C1CCC/C=C\CCCCCCCCCC1 | -5.29% (inactive) | – |
| O=C1CCCCCCCCCCCCCC1 | -8.15% (inactive) | – |
| O=C(O)C[C@H](O)C[C@H](O)/C=C/c1c(C2CC2)nc2ccccc2c1-c1ccc(F)cc1 | -27.7% [at 15.8 µM] (inactive) | – |
| CSc1nnc(C(C)(C)C)c(=O)[nH]1 | 3.09% (inactive) | – |
| C[C@H]1O[C@@H](O[C@H]2CC[C@@]3(C)[C@H](CC[C@@H]4[C@@H]3C[C@@H](O)[C@]3(C)[C@@H](C5=CC(=O)OC5)CC[C@]43O)C2)C[C@H](O)[C@@H]1O[C@H]1C[C@H](O)[C@H](O[C@H]2C[C@H](O)[C@H](O[C@@H]3O[C@H](CO)[C@@H](O)[C@H](O)[C@H]3O)[C@@H](C)O2)[C@@H](C)O1 | -23.3% [at 35.3 µM] (inactive) | – |
| CCCCCCCC/C=C\CCCCCCCC(=O)N(CCO)CCO | -19.8% (inactive) | – |
| Brc1cc(Br)cc(Br)c1 | -6.67% (inactive) | – |
| Nc1cccnc1N | -0.11% (inactive) | – |
| N#CCCOCCC#N | 11.1% (inactive) | – |
| CC(C)c1ccc2sc3ccccc3c(=O)c2c1 | -14.8% (inactive) | – |
| Oc1ccc(Cl)cc1C1CCCC1 | -16.6% (inactive) | – |
| O=[N+]([O-])c1ccc(O)c2ncccc12 | -28.4% [at 35.3 µM] (inactive) | – |
| CC/C(=C(/c1ccc(O)cc1)c1ccc(OCCN(C)C)cc1)c1ccccc1 | – | 14.4 µM (active) |
| CN(C)CCOc1ccc(/C(=C(/CCCl)c2ccccc2)c2ccccc2)cc1 | – | 40.9 µM (active) |
| CCCOC(=O)c1ccc(O)cc1 | 1.91% (inactive) | – |
| CCCC(C)C=O (stereo not given) | 5.13% (inactive) | – |
| CC(Cc1ccc(O)c(O)c1)C(C)Cc1ccc(O)c(O)c1 (stereo not given) | – | 49 µM (active) |
| CC1(C)[C@H](C(=O)OCc2cccc(Oc3ccccc3)c2)[C@@H]1C=C(Cl)Cl | 1.71% (inactive) | – |
| Cc1ccc2sc3cccc(C)c3c2c1 | 2.74% (inactive) | – |

From PubChem BioAssay (Tox21)
